Source: ChEMBL document CHEMBL3988442, “University of Dundee, Small-Polar-MMV Screening Library” (2021)

Columns and labels:
[1] = target: T1, Aspartate--tRNA(Asp/Asn) ligase (Mycobacterium tuberculosis (strain ATCC 25618 / H37Rv)) (UniProt P9WFW3); assay: Assay for Asp RNA synthetase-1 from Mycobacterium tuberculosis; assay type: functional; design: scale not given: direction of the effect not stated beside the values; settings: 30 µM; note: in the data most compounds retested in dose-response had high values
T1 sequence (whole entry): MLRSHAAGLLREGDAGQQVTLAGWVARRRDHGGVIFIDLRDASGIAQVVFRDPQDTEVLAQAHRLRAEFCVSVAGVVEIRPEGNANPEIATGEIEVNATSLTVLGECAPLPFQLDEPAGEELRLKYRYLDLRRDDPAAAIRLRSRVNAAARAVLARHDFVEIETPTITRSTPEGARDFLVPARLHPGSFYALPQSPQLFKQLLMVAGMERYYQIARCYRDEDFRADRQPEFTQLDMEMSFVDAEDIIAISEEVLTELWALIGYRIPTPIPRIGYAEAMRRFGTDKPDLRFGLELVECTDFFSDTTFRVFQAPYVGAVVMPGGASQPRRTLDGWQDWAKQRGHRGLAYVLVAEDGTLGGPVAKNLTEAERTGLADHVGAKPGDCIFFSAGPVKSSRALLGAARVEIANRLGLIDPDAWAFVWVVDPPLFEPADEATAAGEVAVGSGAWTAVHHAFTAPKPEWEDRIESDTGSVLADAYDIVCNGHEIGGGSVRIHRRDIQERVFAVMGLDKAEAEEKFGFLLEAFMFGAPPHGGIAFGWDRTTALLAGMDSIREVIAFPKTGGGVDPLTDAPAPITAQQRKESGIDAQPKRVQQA

[2] = target: Shiga toxin 2 (Escherichia coli O157:H7) (UniProt P09385+P09386); assay: E. coli 0.157:H7 Shiga Toxin SOP - stx2 screening assay; assay type: functional; design: scale not given: direction of the effect not stated beside the values; settings: 30 µM

Row | Compound | Percent Effect [1] [%] | Percent Effect [2] [%]
1 | Cc1ccc(-c2nc(CN3CCCC(Cn4cncn4)C3)no2)cc1 (configuration not stated) | 1.64 | -11.2
2 | CCCN1CCN(C(=O)c2cnccn2)[C@H]2CS(=O)(=O)C[C@H]21 | -3.33 | -11.3
3 | COCC1c2nnn(CC3CC3)c2CCN1C(=O)Cc1cccs1 (configuration not stated) | 4.11 | -2.97
4 | CCn1cc(CNC2CC(=O)N(CCc3cccc(Cl)c3)C2)cn1 (configuration not stated) | -2.05 | -2.75
5 | O=c1c2cnc(N3CCCCC3)nc2ccn1-c1ccccc1 | -0.697 | -17.9
6 | CCCS(=O)(=O)N1CCC2(CN(c3cnn(C)c3)C(=O)CN2C)C1 (configuration not stated) | -0.662 | -13.9
7 | O=C(c1n[nH]c2ccccc12)N1CCCC1c1noc(C2CC2)n1 (configuration not stated) | -5.34 | 9.03
8 | CC1CCN(c2ncc3c(n2)CN(c2ccc4c(c2)OCO4)C3=O)CC1 | 10.8 | -21.4
9 | O=C(CO)N1C[C@H]2CC[C@@H]1CN(C1Cc3ccccc3C1)C2 | 7.69 | 11.7
10 | CCN(Cc1ccc2c(c1)OCCO2)C(=O)NC(C)Cn1ccnc1 (configuration not stated) | 5.58 | -4.95
11 | COc1ccc(OC)c(CNCCc2cc(F)cc3c2OCOC3)c1 | 4.49 | 7.51
12 | COc1cc(C(=O)Nc2c(C)noc2C)ccc1C | -3.4 | -5.89
13 | COc1ncccc1C(=O)N1CCCC(c2cc(C)[nH]n2)C1 (configuration not stated) | -4.25 | 5.54
14 | CCN(CC)C1CCN(C(=O)NCc2c(C)noc2C)CC1 | 0.182 | -1.12
15 | Cc1ncccc1NC(=O)C1=NOC2(CCN(Cc3nccs3)C2)C1 (configuration not stated) | 10.6 | -15.4
16 | O=C(c1ccc(OCC2CC2)nc1)N1CCCC(n2cncn2)C1 (configuration not stated) | 1.48 | -39.7
17 | CCc1nc(N)sc1C(=O)N1CCCC(CCc2ccccc2C)C1 (configuration not stated) | 6.53 | -7.07
18 | O=C(c1cnc(-c2cccs2)s1)N1CCCN2CCCC2C1 (configuration not stated) | 8.86 | 1.08
19 | O=C(NC1CC1)N1CCc2ncnc(-c3ccncc3)c2CC1 | 5.15 | -28.2
20 | CCc1nc(CN(C)C2CCN(CCc3ccccn3)C2)no1 (configuration not stated) | 8.1 | -35.9
21 | CCC(=O)N1CCC2(CC1)COc1ccccc1S(=O)(=O)N(C)C2 | -1.57 | 6.18
22 | CC(=O)NCCc1cc(N2CCN(C(C)=O)CC2)nc(C2CC2)n1 | -3.2 | -16
23 | COc1ccc(C(CNC(=O)Nc2cn[nH]c2)N2CCOCC2)cc1 (configuration not stated) | 1.21 | 23.8

Row | Compound | Percent Effect [1] [%] | Percent Effect [2] [%]
24 | CS(=O)(=O)NCC1CCCN(C(=O)Nc2cccnc2N2CCCC2)C1 (configuration not stated) | 6.08 | -16.6
25 | CCNc1nc2c(s1)C(=O)CN(C(=O)NCCc1ccccc1)C2 | 2.72 | -10.6
26 | Cc1cc(C)n(C2CN(CC(=O)NC3CCOCC3)C2)n1 | -1.88 | -2.98
27 | Cc1ccccc1CC1(CO)CCCN(c2ncccc2C#N)C1 (configuration not stated) | 3.07 | -4.79
28 | CN1C(=O)C(C)(C)COc2cc(NS(=O)(=O)Cc3ccccc3)ccc21 | -4.77 | 14.9
29 | CSc1ccc(-c2nc(CN3CCC(NC(C)=O)C3)c(C)o2)cc1 (configuration not stated) | 2.73 | -5.95
30 | CCc1nc(CN2CCCC(NCc3ccc(C(N)=O)cc3)C2)no1 (configuration not stated) | -2.68 | -8.49
31 | Cc1cc(C)cc(N(C)S(=O)(=O)c2cc(C(=O)O)cs2)c1 | 2.79 | -3.14
32 | CCOc1cc(CN(C)CCOC)ccc1OC(F)F | -3.33 | -67.7
33 | CCS(=O)(=O)c1ccccc1N1CCC(NC(=O)NC2CCCC2)CC1 | -3 | 7.11
34 | CN1CCCC[C@@H]2[C@H]1[C@@H](c1ccccc1)CCN2C(=O)c1cnccn1 | 0.342 | -18.3
35 | Cn1ncc2c(NCCC34CCCN3CCC4)nc(C3CCCC3)nc21 | 8.28 | -7.47
36 | COc1ccc(C2CC(=O)Nc3c2cnn3C2CCCC2)cc1 (configuration not stated) | -1.45 | 10.9
37 | CNC(=O)[C@H]1C[C@@H]2CN(C(=O)c3cscn3)C[C@@H]2N1S(C)(=O)=O | 2.65 | -4.53
38 | CCCOc1cccc(CNC(=O)CN2CCN(C)CC2C)c1 (configuration not stated) | 2.62 | -7.72
39 | Cc1n[nH]c(C2CN(C(=O)c3cnc[nH]3)CCO2)n1 (configuration not stated) | 1.76 | 23.8
40 | Cc1cnn(CC2CCCN2Cc2nc3ccccc3nc2C)c1 (configuration not stated) | -1.82 | -1.37
41 | COc1ccc(NC(=O)c2ccc(-n3ncc(C#N)c3N)cc2)cn1 | 1.4 | -48.1
42 | Cc1nc(C2CCCN(C(=O)CCCn3ccnc3C)C2)no1 (configuration not stated) | -1 | 14.1
43 | N#Cc1cnn(-c2ccc(C(=O)Nc3ccccn3)cc2)c1N | -3 | -40.7
44 | O=C(NCC1(CO)CC1)c1cccc2ccccc12 | -3.45 | -0.178
45 | CN1CCN(CC2CC2)C(=O)c2cnc(N3CCCCC3)nc21 | 3.69 | -8.64
46 | COc1ccc(COCC(O)CNC(=O)c2cc(C)cc(C)c2)cc1 (configuration not stated) | -0.859 | -16.6
